PubChem BioAssay (NCI)
About 83,000 compounds went through this panel and 20% of them were active in at least one assay; those are over-represented in the sample as a whole.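 Single-concentration screen, 48 h exposure, 96-well plates. Endpoint: percent growth. Below 10 = active.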 Values without a mark were called inactive. Active and inactive are the calls of the source.

How the values were obtained:
Assay in all cases: NCI-60 one-dose screen, 48 h (100 = growth as untreated, 0 = no growth, -100 = all killed)
Details in all cases: 10 µM unless noted
[1] = tested on: SK-MEL-2 melanoma
[2] = tested on: EKVX NSCLC
[3] = tested on: SN12C renal
[4] = tested on: UO-31 renal
[5] = tested on: TK-10 renal
[6] = tested on: ACHN renal
[7] = tested on: CAKI-1 renal
[8] = tested on: A498 renal
[9] = tested on: CCRF-CEM leukemia
[10] = tested on: MOLT-4 leukemia
[11] = tested on: RPMI-8226 leukemia
[12] = tested on: OVCAR-8 ovarian
[13] = tested on: OVCAR-5 ovarian
[14] = tested on: OVCAR-4 ovarian
[15] = tested on: SK-OV-3 ovarian
[16] = tested on: IGROV1 ovarian
[17] = tested on: OVCAR-3 ovarian
[18] = tested on: HS 578T breast
[19] = tested on: NCI/ADR-RES ovarian

COc1ccc(CNC(=O)C(=O)[C@H](Cc2ccccc2)NC(=O)c2[nH]c3ccccc3c(=O)c2C)cc1
growth [1]: 109% | growth [2]: 95.5% | growth [3]: 86.6% | growth [4]: 97.4% | growth [5]: 98.8% | growth [6]: 100% | growth [7]: 94.4% | growth [8]: 100% | growth [9]: 110% | growth [10]: 97.7% | growth [11]: 102% | growth [12]: 102% | growth [13]: 102% | growth [14]: 99.5% | growth [15]: 108% | growth [16]: 98.3% | growth [17]: 103% | growth [18]: 98.8% | growth [19]: 108%

COc1ccc(-c2c(C(=O)NS(C)(=O)=O)n(Cc3cccc(C(F)(F)F)c3)c3ccccc23)cc1
growth [1]: 101% | growth [2]: 91% | growth [3]: 85.2% | growth [4]: 73% | growth [5]: 105% | growth [6]: 91.8% | growth [7]: 80.1% | growth [8]: 80.1% | growth [9]: 75.5% | growth [10]: 90.3% | growth [11]: 81.2% | growth [12]: 82.1% | growth [13]: 106% | growth [14]: 96.1% | growth [15]: 97.2% | growth [16]: 90.7% | growth [17]: 88.5% | growth [18]: 86.5% | growth [19]: 94.4%

O=C(Oc1cccc2ccccc12)Oc1cccc2ccccc12
growth [1]: 104% | growth [2]: 88.3% | growth [3]: 97.2% | growth [4]: 55% | growth [5]: 139% | growth [6]: 98% | growth [7]: 86.8% | growth [8]: 107% | growth [9]: 88.7% | growth [10]: 93.2% | growth [11]: 113% | growth [12]: 107% | growth [13]: 103% | growth [14]: 113% | growth [15]: 102% | growth [16]: 73.6% | growth [17]: 79.4% | growth [18]: 106% | growth [19]: 103%

N#Cc1c(Nc2cccc(Cl)c2)sc(C(=O)c2cc3cc(Cl)ccc3o2)c1N
growth [1]: 71.4% | growth [2]: 158% | growth [3]: 81.3% | growth [4]: 81% | growth [5]: 127% | growth [6]: 112% | growth [7]: 151% | growth [8]: 128% | growth [9]: 52.8% | growth [10]: 66.6% | growth [11]: 56.8% | growth [12]: 67.4% | growth [13]: 86.4% | growth [14]: 92.5% | growth [15]: 97.9% | growth [16]: -8.05% (active) | growth [17]: 111% | growth [18]: 105% | growth [19]: 84.3%

CSc1ncccc1C(=O)OCC(=O)Nc1oc(C)c2c(C)n[nH]c(=O)c12
growth [1]: 92.5% | growth [2]: 71% | growth [3]: 103% | growth [4]: 91.7% | growth [5]: 102% | growth [6]: 106% | growth [7]: 112% | growth [8]: 116% | growth [9]: 79% | growth [10]: 99.4% | growth [11]: 72.8% | growth [12]: 98.6% | growth [13]: 94.3% | growth [14]: 104% | growth [15]: 96% | growth [16]: -4.78% (active) | growth [17]: 106% | growth [18]: 104% | growth [19]: 102%

CC(=O)CC(c1ccccc1)c1c(C)[nH]c2ccccc12 (stereo not drawn)
growth [1]: 105% | growth [2]: 85.9% | growth [3]: 94% | growth [4]: 72.6% | growth [5]: 117% | growth [6]: 92.8% | growth [7]: 77.8% | growth [8]: 88.1% | growth [9]: 101% | growth [10]: 95% | growth [11]: 94.4% | growth [12]: 97.4% | growth [13]: 94.2% | growth [14]: 100% | growth [15]: 104% | growth [17]: 95.9% | growth [18]: 84.6% | growth [19]: 93.6%

NS(=O)(=O)c1ccc(-n2nc(C(=O)N/N=C\c3ccc(F)cc3)cc2-c2ccc(Br)cc2)cc1
growth [1]: 80% | growth [2]: 72.7% | growth [3]: 92.7% | growth [4]: 75% | growth [5]: 121% | growth [6]: 88.2% | growth [7]: 41.8% | growth [8]: 31.9% | growth [9]: 74.8% | growth [10]: 80.4% | growth [11]: 94.9% | growth [12]: 94.5% | growth [13]: 94.9% | growth [14]: 87.2% | growth [15]: 88.6% | growth [16]: 73.6% | growth [17]: 82.3% | growth [18]: 72.1% | growth [19]: 67.8%

C[C@H](C(=O)Nc1ccc(S(N)(=O)=O)cc1)S(=O)(=O)c1ccccc1
growth [1]: 102% | growth [2]: 98.3% | growth [3]: 101% | growth [4]: 85.8% | growth [5]: 95.4% | growth [6]: 98.9% | growth [7]: 95.2% | growth [8]: 106% | growth [9]: 105% | growth [10]: 105% | growth [11]: 110% | growth [12]: 99.1% | growth [13]: 111% | growth [14]: 105% | growth [15]: 106% | growth [17]: 117% | growth [18]: 101% | growth [19]: 99.3%

Cc1nc2cnc(N)c(C#Cc3cncc(C(=O)Nc4ccc(CN5CCN(C)CC5)c(C(F)(F)F)c4)c3)c2nc1C
growth [1]: -33.9% (active) | growth [2]: 7.92% (active) | growth [3]: 9.49% (active) | growth [4]: 2.11% (active) | growth [5]: 4.77% (active) | growth [6]: 0.0511% (active) | growth [7]: -36.4% (active) | growth [8]: -81% (active) | growth [9]: 13.7% | growth [10]: 8.72% (active) | growth [11]: -23% (active) | growth [12]: 10.4% | growth [13]: 8.89% (active) | growth [14]: -10.9% (active) | growth [15]: 8.06% (active) | growth [16]: -10.4% (active) | growth [17]: 8.72% (active) | growth [19]: 36.1%

CC(=O)O.CN1[CH-]N(Cc2ccc(C#N)cc2)c2ccccc21.[Ag+]
growth [1]: 89.8% | growth [2]: 108% | growth [3]: 111% | growth [4]: 97.4% | growth [5]: 103% | growth [6]: 106% | growth [7]: 104% | growth [8]: 99.7% | growth [9]: 24.7% | growth [10]: 90.1% | growth [11]: 88.8% | growth [12]: 101% | growth [13]: 117% | growth [14]: 112% | growth [15]: 120% | growth [16]: 111% | growth [17]: 116% | growth [18]: 103% | growth [19]: 109%

O=C(Cc1ccc(F)c(Cl)c1)Nc1cc(C2(C(F)(F)F)CC2)nn1Cc1ccccc1
growth [1]: 18.9% | growth [2]: 68.1% | growth [3]: 49.3% | growth [4]: 42.4% | growth [5]: 81% | growth [6]: 35.9% | growth [7]: 10.1% | growth [8]: -2.62% (active) | growth [9]: 15% | growth [10]: 93% | growth [11]: 75.8% | growth [12]: 25.3% | growth [13]: 91.4% | growth [14]: 75% | growth [15]: -13.1% (active) | growth [16]: 62.2% | growth [17]: 63.4% | growth [19]: 56.9%

O=c1ccc(N=Nc2ccc([N+](=O)[O-])cc2)ccc1O
growth [1]: 28.1% | growth [2]: 5.14% (active) | growth [3]: 4.86% (active) | growth [4]: 17.1% | growth [5]: 47.9% | growth [6]: 16.5% | growth [7]: 20.2% | growth [8]: 103% | growth [9]: 34.5% | growth [10]: 18.6% | growth [11]: 22.4% | growth [12]: 9.9% (active) | growth [13]: 48.5% | growth [14]: 29.6% | growth [15]: 78.6% | growth [16]: 21.4% | growth [17]: 8.96% (active) | growth [19]: -1.1% (active)

CCc1nnc(NC(=O)c2nnn(-c3ccccc3)c2-c2ccco2)s1
growth [1]: 108% | growth [2]: 84.7% | growth [3]: 96.4% | growth [4]: 87.4% | growth [5]: 115% | growth [6]: 94.5% | growth [7]: 92.1% | growth [8]: 42.7% | growth [9]: 77.8% | growth [10]: 93.7% | growth [11]: 91% | growth [12]: 103% | growth [13]: 101% | growth [14]: 80.3% | growth [15]: 82.3% | growth [16]: 103% | growth [17]: 103% | growth [18]: 92.5% | growth [19]: 100%

CCN1C(=O)N(CC)C2Nn3c(s/c(=C\c4ccc([N+](=O)[O-])cc4)c3=O)=NC21 (stereo not drawn)
growth [1]: 110% | growth [2]: 73.3% | growth [3]: 79.7% | growth [4]: 55.1% | growth [5]: 69.9% | growth [6]: 74.9% | growth [7]: 79.8% | growth [8]: 53.2% | growth [9]: 40.6% | growth [10]: 61.7% | growth [11]: 51.8% | growth [12]: 66.7% | growth [13]: 82.5% | growth [14]: 14.2% | growth [15]: 105% | growth [16]: 17.3% | growth [17]: 11.6% | growth [18]: 83.4% | growth [19]: 23.4%

CCCCCCN1C(=O)/C(=c2\sc3n(c2=O)C2C(NN=3)N(CC)C(=O)N2CC)c2ccccc21 (stereo not drawn)
growth [1]: 50.1% | growth [2]: 65% | growth [3]: 19.1% | growth [4]: -2.09% (active) | growth [5]: 3.21% (active) | growth [6]: -43% (active) | growth [7]: 4.26% (active) | growth [8]: -5.48% (active) | growth [9]: 37.8% | growth [10]: 49.4% | growth [11]: 44.6% | growth [12]: -22.3% (active) | growth [13]: 32.4% | growth [14]: -35.5% (active) | growth [15]: 54.8% | growth [16]: 24.2% | growth [17]: -50.2% (active) | growth [19]: -23.1% (active)

Cc1ccc(C(=O)NCCNc2nccc(-c3c(-c4cccc(F)c4)nc4sccn34)n2)cc1
growth [1]: 70.7% | growth [2]: 38.5% | growth [3]: 47.3% | growth [4]: 23% | growth [5]: 75.6% | growth [6]: 29.5% | growth [7]: 40.1% | growth [8]: 32.8% | growth [9]: 49.4% | growth [10]: 56.5% | growth [11]: 53.8% | growth [12]: 55% | growth [13]: 69.2% | growth [14]: 67.8% | growth [15]: 64.3% | growth [16]: 23.1% | growth [17]: 61.6% | growth [18]: 33% | growth [19]: 55.6%
